Assay results from PMC10163288.
These entries were drawn from the full list. The hit rate among all sequences tested is not known here.

B1: il2ra_site2_2erj_normal_mot_HHH_b1_00210_af2_000000043_0001_43_57_H_._HHH_b1_00702_0001_0000100006_0000001_0 (protein)
chain: SSSSDREEVEELLKELEEAYEEGDEEKFEELASRASVLIFQIGDFELWSELAELFAKLNKSSSSS
B2: il2ra_site1_2b5i_normal_mot_HHH_b1_08745_af2_000000166_0001_39_57_H_._HHH_b1_02799_0001_0000100008_0000001_0_af2pred_dldesign_0_af2pred (protein)
chain: SSSSSPEGKEVLRLLEEAEAALKAGDEAGARALLEKALEIAKKAKSNLFVKFVEAALKALESSSS
B3: il2ra_site1_1z92_sap_15_mot_HHH_b2_05498_000000253_0001_19_35_H_._HHH_b1_00069_0001_0001500068_0000001_0_0001_af2pred_0001_af2pred_1 (protein)
chain: SEEEEHIRELIEQIPDPELAEAIKKDFEQALERGIPPERVVRALLRAARLDGDPHAEELLEKALR
B4: il2ra_site1_2b5i_sap_11_mot_HHH_b1_06900_af2_000000048_0001_21_36_H_._a1725d017d863e7f4c76c21e96fab134_0001_1_af2_0001_0000100009_0000001_0_0001_af2pred_0001_af … (protein)
chain: SSSSSTLAQKAAELLEEANEADRNGDPEEARKLLEEAEKIAEEAGSKSLLRSIRVALEQLSSSSS
B5: il2ra_site1_1z92_sap_14_mot_HHH_b1_05862_af2_000000270_0001_22_38_H_._HHH_b1_06212_0001_0000200007_0000001_0_0001_af2pred_0001_af2pred_1 (protein)
chain: SSSSSDLEELIEEIARELAEENNDEDLREELEKAAERLKKLGTSHERARKILEKLVKAARSSSSS
B6: il2ra_site2_3nfp_normal_mot_HHH_b2_07840_000000026_0001_18_34_H_._HHH_b1_00954_0001_0000200021_0000001_0 (protein)
chain: SSSSDLEERLRELLEELEELVKEGDEERFREVAREVIQLVYENNDHEAFAKLADLLYLIESSSSS
B7: il2ra_site1_1z92_normal_mot_c9a8daa1dfea21d1414aecde54be4f54_0001_1_af2_000000024_0001_32_46_H_._15f70e71ac3214bf43105af5abf4654e_0001_1_af2_0001_0000300029_000 … (protein)
chain: DEEAARKDLEFALKQGIPPRSVVRAVLLALEHELGDPEEALEVIERAIKLLNDPELEEVVEKLKP
B8: il2ra_site1_2b5i_sap_21_mot_HHH_b2_08159_000000245_0001_1_21_H_._8ad9ac091cb40d3f9ee7ab2e9a3a3379_0001_0001_0000400039_0000001_0_0001_af2pred_0001_af2pred_1 (protein)
chain: SSSSSELLEEAFELLEEADELAKKGNDEEAEKVLREAEELLEKAGNPSLLRLVRAALRLTSSSSS
B9: il2ra_site2_3nfp_normal_mot_HHH_b1_05627_af2_000000038_0001_43_56_H_._HHH_b1_05526_af2_0001_0000100005_0000001_0 (protein)
chain: SSSSDKAEEYVRAAMEAARYALEDGNPEVARRSLELARQLAESLGNEELREEVEELLQELSSSSS
B10: il2ra_site2_2erj_sap_21_mot_HHH_b1_00069_af2_000000103_0001_1_18_H_._HHH_b1_05528_af2_0001_0000500009_0000001_0_0001_af2pred_0001_af2pred (protein)
chain: SSSSDEIRRLYELAEELDKLLLEGDEEKVEELLEELEQLARETNTPSAEKVVRAIEKSLESSSSS
B11: il2ra_site1_2b5i_sap_8_mot_HHH_b2_04131_000000150_0001_1_16_H_._HHH_b2_06569_af2_0001_0000100002_0000001_0_0001_af2pred_dldesign_0_af2pred (protein)
chain: SSSSSSAEEFVNEAIEKAKELKAAGRPDEARRLLKLALKRARKANDADLVARVEALLAELSSSSS
B12: il2ra_site1_1z92_normal_mot_6c2800a769814540b5b47941e710ff28_0001_af2_000000005_0001_35_49_H_._6228ca5b8b091676f337a4c0a06dbe92_0001_0003_0000300038_0000001_0 (protein)
chain: DEFLIEQLLRKIEAGNEESAERIIERLLKNAGIPPEEVERIVEELLKLLKDGDPEEARKLLREAP
B13: il2ra_site2_2erj_sap_28_mot_3b06bd03f1c6bceadc68eab912867b79_0001_000000296_0001_36_50_H_._HHH_b2_07644_af2_0001_0000200004_0000001_0_0001 (protein)
chain: SSSSSDELKRAYELANALMHLVARNDREEFERISEEFEEIVEKLDSRTAREILESLERLISSSSS
B14: il2ra_site2_2erj_sap_26_mot_6c2800a769814540b5b47941e710ff28_0001_000000197_0001_35_49_H_._HHH_b2_05475_0001_0000200011_0000001_0_0001_af2pred_0001_af2pred (protein)
chain: DDEEYIEMWVELAAKRLGVPSVEVETRNGTLHVTVNGTDEAARRVLLAAELAAKAAGLPFETTEE
B15: il2ra_site1_3nfp_sap_15_mot_HHH_b1_05868_af2_000000129_0001_1_19_H_._HHH_b1_04163_af2_0001_0000300017_0000001_0_0001_af2pred_0001_af2pred (protein)
chain: SSSSSWREKAMEAILRAAELANDEELREELEKLLEKLREEGDPRALREAVKLLKEAAKRLSSSSS
B16: il2ra_site2_3nfp_sap_32_mot_HHH_b1_00050_000000292_0001_22_38_H_._HHH_b2_06764_0001_0000600039_0000001_0_0001 (protein)
chain: SSSSDESEEYFEAAFELVRLALEAGDPEAARRLLEMLELVAESQNDPELQRLVEELEEELSSSSS
B17: il2ra_site1_3nfp_sap_18_mot_ems_3hM_2054_af2_000000130_0001_3_20_H_._HHH_b2_07863_0001_0000600021_0000001_0_0001 (protein)
chain: SRILERFVKIARKRGNPEFARVVEILLEVLEQDPRLKRAIDKILFELVSGKLPPEEAEELAKELK
B18: il2ra_site2_3nfp_normal_mot_HHH_b2_05513_000000198_0001_20_37_H_._52c50354b804bec8c3157ba16786ada3_0001_0001_0001000025_0000001_0_af2pred_0001_1_af2pred_swapped (protein)
chain: DDLEERLRRSAELAGDPHDAVVFFIAFLEYELGDPEEAIELALEVAEELGDPELERIIRELRKLP
B19: il2ra_site2_3nfp_normal_mot_HHH_b1_00239_000000199_0001_23_39_H_._HHH_b2_02904_0001_0000200025_0000001_0 (protein)
chain: SSSSNEEILREAAELLLELLEERGDEEELRELEELLEELKRHGDPELQLELYAVLARIYSSSSSS
B20: il2ra_site1_2b5i_normal_mot_3116615af0ee64d731c1c85d8523bf51_0001_000000216_0001_15_32_H_._HHH_b1_07838_af2_0001_0000100001_0000001_0_af2pred_dldesign_0_af2pred (protein)
chain: SSSSSALEKEVEETLAKADELKAAGKRREALEALEKIHKKLSAADAEDLQEKVEKKAKELSSSSS
B21: il2ra_site1_3nfp_normal_mot_eb5a5eebac1e5153f932cc6c3f4b2787_0001_af2_000000065_0001_18_33_H_._HHH_b2_04044_0002_0000100009_0000001_0 (protein)
chain: SSSSSDEEIRERVEELLEEAKHIPDYREASRLVEEAYRLAAELGDPELSELIYRVMREIVSSSSS
B22: il2ra_site1_3nfp_sap_21_mot_HHH_b2_02066_af2_000000034_0001_1_16_H_._c2845cfc7c062bbeb7cd94dd36b2ebbf_0001_af2_0001_0000100001_0000001_0_0001_af2pred_0001_af2pr … (protein)
chain: SSSEEELQELFKLALELHKKLTNPEARQVVIHAMALVARATRTKDPELERRAREAIEEAEELDSS
B23: il2ra_site2_2erj_normal_mot_HHH_b2_06726_000000006_0001_1_16_H_._HHH_b1_04199_0001_0000300043_0000001_1_af2pred_0001_af2pred (protein)
chain: SSSSSSEYREEIEELIEEARRVDEEEAVALLAEAAFLAVRNKDEEIFREVAELSLELYRRSSSSS
B24: il2ra_site2_3nfp_sap_23_mot_347257a5708f0dc4a322ca97a98db719_0001_1_af2_000000210_0001_36_49_H_._796cb09f51c241c629a2416424e53d75_0001_0001_0000100001_0000001_0 … (protein)
chain: SSSSDKEEERVEELLEELKRLIEEGDEEKARRAFAEAAHLIFELNDSELFARLAELALELWSSSS
B25: il2ra_site1_3nfp_sap_17_mot_HHH_b1_01159_af2_000000107_0001_1_20_H_._HHH_b1_00510_0001_0000100012_0000001_0_0001 (protein)
chain: DEEEIRREIEELLEEDPQEAMQFAMKLAHEAMRNNDPELLRVVLEALLKVTGDPSVKKLLEVARR
B26: il2ra_site1_1z92_normal_mot_HHH_b1_03515_000000289_0001_1_19_H_._HHH_b2_04566_af2_0001_0000100001_0000001_0 (protein)
chain: SSSDEEQARRSLERLVEDAVKLAGLSEEQKEKLEELVEELIERGVDFLEAIKLIDELARELSSSS
B27: il2ra_site1_2b5i_sap_13_mot_HHH_b2_07160_000000135_0001_1_14_H_._HHH_b1_04051_0001_0000500030_0000001_1_0001_af2pred_dldesign_0_af2pred (protein)
chain: SSSSSLGRRRRELLERADKAFKAEDYELLKELLKEVKELVEKTKRKSDKAILKLIEEALEESSSS
B28: il2ra_site2_2erj_sap_21_mot_6ec3e94b46d95805cdcdc10c0c108f03_0001_af2_000000040_0001_36_50_H_._HHH_b2_04396_0001_0000200006_0000001_0_0001 (protein)
chain: SSSSSEWEEAARLSVLLLEAARKNDEELLEELRREAEELIKEIKNPAARRYLEFALRDVERSSSS
B29: il2ra_site1_1z92_sap_19_mot_HHH_b2_03511_af2_000000113_0001_41_54_H_._HHH_b2_01993_af2_0001_0000400041_0000001_0_0001 (protein)
chain: DEAEEVIERAIEAVERGDPEEVRRLLEKLIEHTGDPALRFLLEVLERKLEAGNYKAARAILEKSR
B30: il2ra_site2_3nfp_normal_mot_HHH_b2_04451_000000238_0001_21_37_H_._HHH_b1_08573_0001_0000400020_0000001_0 (protein)
chain: SSSDEEERIEELIELVEELIKEGDRTEALQVLLEASELAAKLGDEELARILLELFLLLQEKSSSS

target: il2ra, P01589; experiment: yeast display titration
Sequence (P01589 whole entry): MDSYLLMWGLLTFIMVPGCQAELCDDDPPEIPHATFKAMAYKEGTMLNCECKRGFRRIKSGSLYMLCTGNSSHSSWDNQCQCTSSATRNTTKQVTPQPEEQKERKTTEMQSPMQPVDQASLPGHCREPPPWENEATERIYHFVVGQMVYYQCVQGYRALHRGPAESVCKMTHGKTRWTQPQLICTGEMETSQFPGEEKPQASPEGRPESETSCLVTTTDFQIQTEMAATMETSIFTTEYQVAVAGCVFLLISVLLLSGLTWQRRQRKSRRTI

Apparent Kd, inactive:
B1 no binding seen
B2 no binding seen
B3 no binding seen
B4 no binding seen
B5 no binding seen
B6 no binding seen
B7 no binding seen
B8 no binding seen
B9 no binding seen
B10 no binding seen
B11 no binding seen
B12 no binding seen
B13 no binding seen
B14 no binding seen
B15 no binding seen
B16 no binding seen
B17 no binding seen
B18 no binding seen
B19 no binding seen
B20 no binding seen
B21 no binding seen
B22 no binding seen
B23 no binding seen
B24 no binding seen
B25 no binding seen
B26 no binding seen
B27 > 487 nM
B28 no binding seen
B29 no binding seen
B30 no binding seen
